In paper PMC4336329 (PLoS ONE, 2015):
Among all 310,000 compounds or so, about 14,000 (4.5%) showed an effect of 50% or more. The effect is printed as a negative number. The sample holds strong results, similar compounds and a random draw of the others, so the mix is not that of the screen.

Molecular target: human ether-à-go-go-related gene (hERG) potassium channel (human, UniProt Q12809)
Experiment: primary screen, population patch clamp on CHO cells stably expressing hERG; higher = less effect of the substance
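Note: peak tail current of the secondary pulse compared with the same well before compound.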

Chain of human ether-à-go-go-related gene (hERG) potassium channel (Q12809 whole entry, looked up): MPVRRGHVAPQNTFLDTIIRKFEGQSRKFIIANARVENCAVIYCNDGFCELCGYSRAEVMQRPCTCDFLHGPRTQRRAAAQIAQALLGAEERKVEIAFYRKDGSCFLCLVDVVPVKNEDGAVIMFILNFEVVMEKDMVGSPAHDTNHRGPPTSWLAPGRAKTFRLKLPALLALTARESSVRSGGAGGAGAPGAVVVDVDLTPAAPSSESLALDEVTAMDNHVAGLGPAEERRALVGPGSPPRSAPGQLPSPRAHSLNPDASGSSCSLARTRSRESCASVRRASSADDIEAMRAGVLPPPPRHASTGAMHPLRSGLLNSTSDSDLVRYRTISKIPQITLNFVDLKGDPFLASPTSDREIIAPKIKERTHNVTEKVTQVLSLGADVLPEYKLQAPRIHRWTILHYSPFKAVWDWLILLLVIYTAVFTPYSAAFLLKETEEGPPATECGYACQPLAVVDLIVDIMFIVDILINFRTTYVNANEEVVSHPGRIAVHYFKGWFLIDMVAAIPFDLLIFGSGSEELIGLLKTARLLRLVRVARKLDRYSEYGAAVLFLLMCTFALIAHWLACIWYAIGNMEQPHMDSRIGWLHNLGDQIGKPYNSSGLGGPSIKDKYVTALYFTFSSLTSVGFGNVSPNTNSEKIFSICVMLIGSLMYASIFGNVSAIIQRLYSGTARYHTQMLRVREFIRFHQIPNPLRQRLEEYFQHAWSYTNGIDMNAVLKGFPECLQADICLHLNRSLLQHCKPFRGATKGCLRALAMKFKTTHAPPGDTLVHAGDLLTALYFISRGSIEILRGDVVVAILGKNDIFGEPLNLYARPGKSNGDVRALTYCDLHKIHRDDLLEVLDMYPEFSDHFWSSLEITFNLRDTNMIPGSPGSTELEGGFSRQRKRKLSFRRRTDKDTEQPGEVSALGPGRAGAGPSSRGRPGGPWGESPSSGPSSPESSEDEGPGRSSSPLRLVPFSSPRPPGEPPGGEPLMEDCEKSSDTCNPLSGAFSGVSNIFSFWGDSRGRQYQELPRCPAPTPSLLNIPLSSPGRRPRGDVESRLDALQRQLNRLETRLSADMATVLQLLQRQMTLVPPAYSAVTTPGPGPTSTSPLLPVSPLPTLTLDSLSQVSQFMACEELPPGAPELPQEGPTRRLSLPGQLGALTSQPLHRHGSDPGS

Row | Structure (SMILES) | hERG current change (%, negative = inhibition) at 10uM [%]
1 | Cl.O=C(c1ccco1)N(CCCN1CCOCC1)c1nc(-c2ccc(F)cc2)cs1 | -29.4
2 | CC(Cc1cnccn1)NCc1c(C(=O)N2CCCCCCC2)nc2ccc(Cl)cn12 (centres unmarked) | -12.8
3 | COc1ccc(N2C(=O)C3CCCN3C2c2cc(OC)c(OC)cc2OC)cc1 (centres unmarked) | -4.23
4 | COc1ccc(NC(=O)CSc2nnc3ccc(-c4ccncc4)nn23)cc1 | -30.9
5 | O=C(NCCCn1ccnc1)c1cc2nc(-c3ccc(Br)cc3)cc(C(F)(F)F)n2n1 | -62.8
6 | CCN(CC)CCN(C(=O)c1c(F)cccc1F)c1nc2cc(C)cc(C)c2s1.Cl | -11.1
7 | CC1(C)CC(=O)C2=C(C1)Oc1ncn(Cc3ccco3)c(=N)c1C2c1ccccc1 (centres unmarked) | -60.8
8 | COc1ccc(CN(C2CCCC2)S(=O)(=O)c2ccc(-n3cnnn3)cc2)cc1OC | -64
9 | O=C(c1cccc(S(=O)(=O)N2CCOCC2)c1)N(Cc1ccc(F)cc1)Cc1ccco1 | -88.4
10 | C=CCn1c(SCC(=O)Nc2ccc(N3CCOCC3)cc2)nc2ccccc2c1=O | 3.75
11 | Cc1cc(C(=O)NNC(=O)c2ccccc2[N+](=O)[O-])c(C)o1 | 11.2
12 | COc1ccc(CNCC(O)COCc2cccs2)cc1 (centres unmarked) | -60.8
13 | CCN(CC)CCN(C(=O)c1ccc(Br)s1)c1nc2cc3c(cc2s1)OCO3.Cl | -12
14 | O=C(c1ccc(Cl)cc1)N1N=CCC1(O)c1ccc(Cl)cc1 (centres unmarked) | 15.7
15 | O=S(=O)(Nc1ccc(Cl)cc1)c1cccc2cccnc12 | 12.8
16 | CS(=O)(=O)Nc1ccc(C(=O)NCc2ccco2)cc1 | 0.221
17 | Cc1ccccc1-c1nc(CS(=O)CC(=O)NCc2ccccc2)c(C)o1 (centres unmarked) | -21
18 | O=C1CCN(CCCc2ccccc2)CCN1CCO | 2.01
19 | CCN(CC)CCn1c(=N)n(CC(O)c2ccc(OC)c(OC)c2)c2ccccc21.Cl (centres unmarked) | 14.4
20 | COc1ccc(C2/C(=C(/O)c3ccc(C)cc3)C(=O)C(=O)N2CC2CCCO2)cc1OC (centres unmarked) | 20.8
21 | O=C(Nc1ccc2c(c1)OCO2)C(c1ccc(Cl)cc1)N1CCN(C(=O)c2ccco2)CC1 (centres unmarked) | -40

Row | Structure (SMILES) | hERG current change (%, negative = inhibition) at 10uM [%]
22 | O=c1[nH]c2cc3c(cc2cc1C(c1nnnn1C1CCCC1)N1CCSCC1)OCCO3 (centres unmarked) | 13.6
23 | Br.CCCN1CCc2cc(O)cc3c2[C@H]1Cc1ccc(O)c(O)c1-3.O | -57.8
24 | CN1CCN(c2nc3c(c(=O)[nH]c(=O)n3C)n2Cc2ccc(Cl)cc2)CC1 | -15.5
25 | COc1ccc(C)cc1S(=O)(=O)NCC(c1cccnc1)N1CCc2ccccc2C1 (centres unmarked) | -25.3
26 | CN1CCN(CC(=O)N2c3ccccc3Sc3ccccc32)CC1 | -13.7
27 | OC(COc1ccc2c(c1)CCC2)CN1CCN(c2ccccc2F)CC1 (centres unmarked) | -14.6
28 | Cc1ccc(C(CNS(=O)(=O)c2ccc([N+](=O)[O-])cc2)N2CCN(C)CC2)cc1 (centres unmarked) | -66.8
29 | CCc1nnc(NC(=O)CCC(=O)N2CCN(CCOc3ccc(C)cc3)CC2)s1 | -20.2
30 | CC1CCN(C(=O)C(C)c2ccc([N+](=O)[O-])cc2)CC1 (centres unmarked) | -3.41
31 | O=C(CSc1ccccc1)Nc1cc(Cl)ccc1Oc1ccccc1 | -9.05
32 | O=C(COC(=O)c1cnccn1)Nc1ccc2c(c1)OCO2 | 7.23
33 | OC1C=CSc2nc3ccccc3n21 (centres unmarked) | 4.02
34 | CCN1C(=O)C(CC(=O)Nc2ccc(F)cc2)N(Cc2cccs2)C1=S (centres unmarked) | -48.9
35 | OCC1(CC2CCCCO2)CCN(C/C=C/c2ccccc2)CC1 (centres unmarked) | -46
36 | COc1cccc(NC(=O)CSc2nc(C3CC3)nc3ccccc23)c1 | 4.75
37 | C(#CCN1CCOCC1)COCc1ccccc1.Cl | 11.1
38 | Cl.O=C(NCC(c1cccs1)N1CCOCC1)c1ccc(Cl)s1 (centres unmarked) | -21.6
39 | O=C(COc1ccccc1)OC(C(=O)c1ccccc1)c1ccccc1 (centres unmarked) | 16.5
40 | Cc1cc(Br)ccc1OCCCCNC(C)(C)C.O=C(O)C(=O)O | -53.9
41 | CC(C)CCNC(=O)C1CCC(=O)N1CCc1ccccc1 (centres unmarked) | 9.14
42 | Cc1ccc[n+](C2C(c3ccc([N+](=O)[O-])cc3)C(C#N)=C([S-])NC2(O)C2CC2)c1 (centres unmarked) | 0.00258

Row | Structure (SMILES) | hERG current change (%, negative = inhibition) at 10uM [%]
43 | Br.O=C1SC(SC(=Nc2ccccc2)Nc2ccccc2)C(=O)N1c1ccccc1 (centres unmarked) | 11.1
44 | Cc1cccc(NC(=O)c2nc[nH]c2C(=O)NCC(=O)OCc2ccccc2)c1 | 9.54
45 | CO/N=C/c1ccc(N2CCN(C(=O)c3cccc(C(F)(F)F)c3)CC2)c([N+](=O)[O-])c1 | -43.5
46 | CCCCN(CC)CCNC(=O)c1cc2cc3ccc(Cl)cc3nc2o1 | -72.5
47 | Cc1cc(C(=O)CSc2ncn[nH]2)c(C)n1-c1cccc(S(=O)(=O)N2CCOCC2)c1 | -28.5
48 | CC1CCCC(C)N1CC(O)COCc1ccccc1.Cl (centres unmarked) | 5.08
49 | O=C(COC(=O)c1ccccc1C(=O)c1ccc(Cl)cc1)NCCc1ccccc1 | -18.7
50 | OCCC1CN(Cc2cccc3nccnc23)CCN1Cc1ccc(F)c(F)c1 (centres unmarked) | -56.4
51 | COCc1cc(C)nc(OCC(=O)N/N=C/c2ccc(-c3cc([N+](=O)[O-])ccc3Cl)o2)c1C#N | 18
52 | Cc1ccc(/C=C2\SC(=S)N(c3cccnc3)C2=O)o1 | 6.67
53 | Cc1cc(C)c2c(CN3CCN(CCO)CC3)cc(=O)oc2c1 | -50.4
54 | Cc1cc(Cl)ccc1OCC(=O)N1CCCN(C(=O)COc2ccc(Cl)cc2C)CC1 | -58.5
55 | Cc1cccc(N2CC(C(=O)Nc3nnc(SCCN4CCOCC4)s3)CC2=O)c1 (centres unmarked) | 0.559
56 | COc1ccc(N2CCN(C(c3ccc4ncccc4c3)c3nnnn3C(C)C)CC2)cc1 (centres unmarked) | -51.7
57 | CCOC(=O)c1[nH]c(C)c(C(=O)OCC(=O)N(CC)C2CCS(=O)(=O)C2)c1C (centres unmarked) | -8.58
58 | O=S(=O)(c1ccc(Cl)cc1)N1CCN(CCc2ccccc2)CC1 | -3.7
59 | CO/N=C(\C(=O)O)c1csc(NN=C(C)C)n1 | 16.2
60 | Cc1ccc(C(=O)n2c3ccccc3c3ccccc32)cc1 | 15.9
61 | O=C(CSc1ncccn1)NNC(=O)c1ccccc1 | -4.48
62 | CCOC(=O)CC(=O)Nc1c(C)cc(C)cc1C | 4.74
63 | Cc1ccc2[nH]c(=O)c(CN(CC3CCCO3)C(=S)NCc3ccco3)cc2c1 (centres unmarked) | -8.49

Row | Structure (SMILES) | hERG current change (%, negative = inhibition) at 10uM [%]
64 | CN1CCN(c2ccc(Cl)cc2NC(=O)CCN2C(=O)c3ccccc3C2=O)CC1 | -7.06
65 | CCCCCCOc1ccc(/C(C)=N/NC2=NCCN2)cc1 | -19.9
66 | COCCCNCCCCOc1ccc(Br)cc1Cl.O=C(O)C(=O)O | -67.1
67 | CC(C)N1CCc2c(sc(NC(=O)CCc3ccccc3)c2C(N)=O)C1.Cl | -57.2
68 | CCC(=O)N1CCc2cc(Br)cc(S(=O)(=O)CCC(=O)NCCc3ccccc3)c21 | 3.68
69 | COC(=O)[C@@H]1C[C@@]2(O)[C@H](O)[C@H](O)[C@H](O)C[C@H]2N1CC1CC1 | 6.98
70 | CN(Cc1c(C(=O)N/N=C/c2cccc(O)c2)nnn1-c1nonc1N)C1CCCCC1 | -2.25
71 | CCOC(=O)c1c(NC(=O)c2cccc(N3C(=O)CCC3=O)c2)sc(C)c1C | 5.4
72 | CS(=O)(=O)N1CCC(C(=O)Nc2ccc(C(F)(F)F)cc2)CC1 | 12.4
73 | O=C(O)c1ccc(Cn2cnc3scc(-c4ccccc4)c3c2=O)cc1 | 20.8
74 | COc1ccc(CN2CC3CC(C2)c2cccc(=O)n2C3)cc1OC (centres unmarked) | -5.24
75 | CCOc1ccc(/C=N/NC2=NCCCCC2)cc1 | -69.3
76 | Brc1ccc(-c2nn[nH]n2)cc1 | 11.2
77 | COc1ccc(CN2CCN(c3ccccn3)CC2)cc1OCc1ccccc1 | -67.9
78 | Cc1ccc(/C=N/Nc2cc(C)nc(N3CCOCC3)n2)cc1 | 17.5
79 | O=C(O)CSc1ncccc1C(=O)O | -53.7
80 | CCOc1ccc(-c2cc(C(=O)NN3CCN(C)CC3)c3cc(Cl)ccc3n2)cc1 | 22.5
81 | CCOC(=O)N1CCN(CC(=O)Nc2ccc(F)cc2F)CC1 | -28.6
82 | COc1ccc(OCC(O)CN2CCN(c3ccccc3)CC2)cc1.Cl (centres unmarked) | -39.2
83 | COC(=O)c1ccc(N2CCN(C)CC2)c(NC(=O)COc2cccc(C)c2)c1 | -18.9
